High-throughput results: PubChem BioAssay, The Scripps Research Institute Molecular Screening Center
An excerpt weighted towards active compounds, which were near 4.1% of everything screened.
hcDAF-12 act: H. contortus DAF-12 nuclear receptor activators, primary screen, cell-based, luminescence, HEK293, lit1-tk-luc reporter; activation, % at 6.8 µM; AID 652067, 2013; HEK293 hcDAF-12 lit1-tk-luc reporter; 0% DMSO, 100% Δ7-dafachronic acid; 370,000 compounds, 1.4% hits;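 active means activation above the mean of all tested compounds plus 3 SD, cut at about 5.5% in these data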;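 further: 100% = response to 3 µM Δ7-dafachronic acid high control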
DAX1 inh-1: DAX1 (NR0B1) inhibitors on StAR promoter, primary screen, cell-based, luminescence, SF-1 (NR5A1), full-length DAX-1; HEK293T StAR-luciferase reporter, SF-1/DAX-1 repression relief; inhibition, % at 6.8 µM; 370,000 compounds, 1.1% hits; AID 652010, 2013;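 active means inhibition above the mean over all tested compounds plus 3 SD, cut at about 3.6% in these data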;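 further: 0% = DAX-1 cells with DMSO and 100% = cells lacking DAX-1 with DMSO; higher inhibition means more luminescence from relief of DAX-1 repression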
DAX1 inh-2: DAX1 (NR0B1) inhibitors, primary screen, cell-based, HEK293, Gal4-DAX1, luciferase luminescence; Nuclear receptor subfamily 0 group B member 1 (Homo sapiens), P51843; 340,000 compounds, 0.99% hits; HEK293 Gal4-DAX1 luciferase reporter; AID 504766, 2011; inhibition, % at 6.75 µM;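 active means inhibition above the mean over all tested compounds plus 3 SD, cut at about 4.2% in these data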;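 further: 0% = DAX1-transfected cells with DMSO and 100% = empty-vector control cells with DMSO; inhibition shows as a rise in luminescence from relieved DAX1 repression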
Target sequence (P51843 207-470 limits assumed): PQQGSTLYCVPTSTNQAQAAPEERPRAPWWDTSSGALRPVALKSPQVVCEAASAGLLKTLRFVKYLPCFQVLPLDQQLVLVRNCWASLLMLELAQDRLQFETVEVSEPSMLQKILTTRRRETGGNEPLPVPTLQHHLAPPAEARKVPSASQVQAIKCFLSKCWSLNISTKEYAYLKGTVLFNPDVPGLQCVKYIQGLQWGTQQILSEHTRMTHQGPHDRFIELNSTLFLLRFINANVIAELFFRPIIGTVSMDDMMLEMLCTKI
ssDAF12 agonist: S. stercoralis DAF-12 nuclear receptor activators, primary screen, cell-based, luminescence, HEK293, GRIP1 co-expression, lit1-tk-luc. HEK293 ssDAF-12/GRIP1 lit1-tk-luc reporter; % of 3 µM dafachronic acid response. activation, % at 6.8 µM. 370,000 compounds, 1% hits. AID 652126, 2013;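 active means activation above the mean over all tested compounds plus 3 SD, cut at about 0.9% in these data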;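 further: 0% = DMSO-only wells and 100% = 3 µM delta7-dafachronic acid wells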
hgDAF12 agonist: H. glycines DAF-12 receptor agonists, primary screen, cell-based, luminescence, HEK293, GAL4 fusion, UAS-luciferase; Nuclear hormone receptor DAF-12 (Heterodera glycines), GAL4 fusion; HEK293 GAL4-hgDAF12 UAS-luciferase reporter, agonist luminescence; normalized to butyrate control; activation, % at 6.8 µM; 370,000 compounds, 1.8% hits;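 active means activation above a cutoff set at the mean of all screened compounds plus 3 SD, cut at about 10% in these data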;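 further: 0% = DMSO wells and 100% = sodium butyrate wells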
hgDAF12 conf: H. glycines DAF-12 receptor agonists, confirmation, cell-based, luminescence, HEK293, GAL4-LBD fusion; shares compounds with hgDAF12 agonist; HEK293 GAL4-hgDAF12 luciferase reporter, agonist mode; percent of butyrate response; activation, % at 6.8 µM; 3,300 compounds, 80% hits; AID 743050, 2013;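 active means mean activation over triplicate wells above the hit cutoff derived from the earlier primary screen, cut at about 11% in these data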;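 further: 0% = DMSO low control and 100% = 2 mM sodium butyrate high control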
LXR ag 2: LXR agonists, Gal4 luciferase reporter, confirmation, counter-screen for hgDAF-12 agonist project, cell-based, luminescence, HEK293, H. glycines campaign; shares compounds with hgDAF12 agonist; 24 h; activation, % at 6.8 µM; 3,300 tested, under 10 active;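 active means mean activation of the triplicate above a set limit carried over from the primary screen, none filed active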
An asterisk follows results filed as active; . = no result given.

SMILES | hcDAF-12 act | DAX1 inh-1 | DAX1 inh-2 | ssDAF12 agonist | hgDAF12 agonist | hgDAF12 conf | LXR ag 2
CC1CCC2(CCC(=O)N2CCCOC(=O)c2ccccc2)CC1 (stereo unspecified) | 1.0 | 1.2 | . | -1.1 | -0.6 | . | .
COc1ccc(C(=O)CSc2nnc(-c3cccs3)o2)cc1OC | -0.1 | -0.4 | . | -1.7 | -0.5 | . | .
CC(C)CNC(=O)OCc1cn(Cc2ccc(F)c(F)c2)nn1 | -1.0 | 0.9 | . | 0.1 | 0.1 | . | .
Cc1cc(C)c(S(=O)(=O)Nc2nnc(C)s2)c(C)c1 | -0.8 | 0.3 | 0.8 | -0.7 | 1.4 | . | .
O=C(NC(=S)Nc1ccc(N2CCOCC2)cc1)c1ccco1 | 3.0 | 2.1 | -0.5 | -1.2 | 16.2* | 10.4 | 0.4
CC(C)n1nnnc1C1(C)CCCCC(=O)N1Cc1cccc(C(F)(F)F)c1 (stereo unspecified) | -2.0 | 0.5 | . | -0.3 | 8.4 | . | .
COc1ccc(NC(=O)COc2ccc(C)cc2)c([N+](=O)[O-])c1 | -0.4 | 0.4 | . | -1.2 | 3.4 | . | .
O=C(NCc1ccco1)c1cc(-c2cccs2)on1 | 3.4 | 0.6 | 3.3 | -0.8 | 23.3* | 21.8* | 0.2
Cc1occc1C(=O)N/N=C/c1cccc2ccccc12 | 5.8* | 1.8 | 0.2 | 1.0* | 21.1* | 14.2* | 0.5
Cc1nc2c(Cl)cccc2c2c1CC(CBr)O2 (stereo unspecified) | -2.1 | -0.2 | -0.9 | -1.8 | -1.2 | . | .
CC(NC(=O)COC(=O)C1CCCCC1)c1ccccc1 (stereo unspecified) | 0.3 | -0.4 | -0.3 | -1.0 | -0.4 | . | .
C/C(=N/NC(=O)c1cccs1)c1ccco1 | 3.1 | 3.4 | 2.2 | 0.2 | 17.9* | 8.7 | 0.3
C/C(=N\NC(=O)c1c(Cl)c(C)nn1C)c1ccc(NC(=O)C2CCC2)cc1 | -1.0 | -5.9 | -1.0 | -1.3 | 2.8 | . | .
CN(C(=O)COC(=O)c1ccc2c(c1)OCO2)C1CCCCC1 | 0.6 | 0.6 | 1.5 | -0.9 | 13.3* | 7.0 | 0.1
COc1ccc(NC(=O)/C=C/c2ccccc2)c([N+](=O)[O-])c1 | 2.5 | 2.0 | 1.5 | -0.1 | 15.6* | 12.0* | 0.5
COC(=O)[C@H](CC(C)C)N(CCCc1cn(Cc2ccc(C)cc2)nn1)S(=O)(=O)c1ccc(F)cc1Br | -3.0 | -2.2 | . | -1.8 | -6.0 | . | .
Cc1cc(Oc2cccnc2)ccc1NC(=O)Cc1c(C)[nH]c2ccccc12 | 1.1 | -1.2 | . | -0.6 | 0.9 | . | .
OCCCN=c1cc(-c2ccccc2)oc2ccc(Cl)cc12 | 3.6 | 0.4 | 1.4 | 0.0 | 17.9* | 10.8* | 0.3
CN1CCSc2ccc(C(=O)Nc3ccc(Cl)cc3)cc21 | 3.5 | 1.9 | 7.0* | -0.6 | 17.9* | 17.1* | 0.9
O=c1cc(-c2ccccc2)oc2ccc(O)cc12 | 2.6 | 2.1 | 7.8* | -0.6 | 16.7* | 13.9* | 0.6
O=C(Cc1ccccc1[N+](=O)[O-])NCc1ccccc1Cl | 4.0 | 3.5 | 0.5 | 0.1 | 13.7* | 13.7* | 0.4
CCOC(=O)N/N=C/c1cn(CCCOc2ccc(C)cc2)c2ccccc12 | -2.6 | -0.5 | -2.0 | -1.0 | 17.1* | 5.0 | 0.3
NNC(=O)c1cccc(COc2ccc(Br)cc2)c1 | 4.2 | 3.7* | -4.1 | -0.5 | 18.8* | 21.7* | 0.8
CC[C@@]1(C(=O)OC)N[C@H](CN(C)C(=O)Nc2ccc(OC)cc2)[C@@H]2C(=O)N(Cc3ccccc3)C(=O)[C@@H]21 | -0.2 | 0.5 | 0.1 | -0.3 | 13.8* | 5.7 | 0.1
CC(CCC(=O)O)C1CCC2C3CC(O)C4CC(O)CC[C@]4(C)C3CCC12C (stereo partly specified) | -1.0 | 0.1 | 2.3 | -1.4 | 1.2 | . | .
CNc1oc(/C=C/c2ccccc2)nc1C#N | 5.3 | 2.2 | 0.8 | 1.6* | 13.4* | 17.6* | 0.6
